As a reminder, the inhibition is the change of the read-out against control, counted positive when it falls.

Sequence of Solute carrier family 2, facilitated glucose transporter member 1 (Homo sapiens) (P11166 whole entry): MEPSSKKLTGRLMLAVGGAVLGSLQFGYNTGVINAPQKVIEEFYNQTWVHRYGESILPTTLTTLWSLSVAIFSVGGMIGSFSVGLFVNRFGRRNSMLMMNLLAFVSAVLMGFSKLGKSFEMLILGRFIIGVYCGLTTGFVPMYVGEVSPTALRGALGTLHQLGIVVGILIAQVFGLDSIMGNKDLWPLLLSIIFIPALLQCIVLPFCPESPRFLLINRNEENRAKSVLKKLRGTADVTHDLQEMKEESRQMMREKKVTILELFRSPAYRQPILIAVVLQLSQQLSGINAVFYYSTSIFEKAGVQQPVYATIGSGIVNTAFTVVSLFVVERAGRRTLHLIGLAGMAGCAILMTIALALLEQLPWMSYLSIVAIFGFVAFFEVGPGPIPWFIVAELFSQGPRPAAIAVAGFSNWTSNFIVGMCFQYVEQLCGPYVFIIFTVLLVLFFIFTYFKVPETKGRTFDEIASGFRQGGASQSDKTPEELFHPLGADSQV

The assay has as its target Solute carrier family 2, facilitated glucose transporter member 1 (Homo sapiens) (UniProt P11166). Nature of the assay: ST_JUDE_LEISH: Cytotoxicity at 2uM final concentration against transgenic Leishmania Mexicana promastigotes LmGLUT1 that are glucose transport deficient and complemented with the human glucose transporter GLUT1. Activity is measured by DNA content using SYBR green in vitro. In kind it is functional.
Consider `Cn1ccnc1CNC(=O)c1ccc(-c2cccc(-c3nc4cc(F)ccc4[nH]3)c2)cc1`, for which the inhibition is -2.64%.

`CCOc1ccc(-c2nonc2NC(=O)c2ccccc2Cl)cc1OCC`: the inhibition worked out at 5.4%. With `CC(C)C(C(=O)n1cc2c(ccc3nc(N)nc(N)c32)n1)C(C)C`, the inhibition was 8.32%. For `CN(C)CCCOc1ccc(CNCC(C)(C)c2nc(-c3ccc(Cl)c(O)c3)c(-c3ccncc3)[nH]2)cc1`, the inhibition stood at 3.39%. For `CCNc1cc(C(=O)N[C@@H](Cc2ccccc2)[C@H](O)CNCCc2cccc(C(F)(F)F)c2)cc(N2CCCC2=O)c1`, the inhibition came to 1.16%. With `Cc1cc(N2Cc3ccccc3C2)nc(Nc2cccc(C#N)c2)n1`, the inhibition turned out to be 4.07%. As to `c1ccc2c(NCCCCCCCCCNc3ccnc4ccccc34)ccnc2c1`, the inhibition was -0.85%. For the compound `O=[N+]([O-])c1cccc(-n2nc(NCc3ccc(Cl)cc3)nc2-c2ccc(F)c(C(F)(F)F)c2)c1`, the inhibition is 1.19%.

As to `CCCCOC(=O)c1ccc(Nc2cc(C)nc3ccc(OC)cc23)cc1`, the inhibition is 14.7%. `N#Cc1ccc(N[C@@H](CC2CCCCC2)C(=O)NCc2cc(F)c(F)cc2F)c2ccccc12`: the inhibition amounted to 13%. With `Cc1ccc(NC(C)C(=O)Nc2ccccc2)cc1S(=O)(=O)N1CCCCCC1` (stereo not given) the figure was 10.6%; with `Cc1onc(-c2ccccc2Cl)c1C(=O)Nc1cc(Cl)c(Cl)cc1Cl`, 3.43%; with `CCNc1cc(C(=O)N[C@@H](Cc2ccccc2)[C@H](O)CNCc2cc(OC)cc(OC)c2)cc(N2CCCS2(=O)=O)c1`, 1.6%.

`CC1=C(C(=O)Nc2cc3cn[nH]c3cc2F)C(c2ccc(Cl)c(NS(C)(=O)=O)c2)CC(=O)N1` (stereo not given): the inhibition was -2.07%. With `CCC1(CC)N=C(N)N=C(N)C1c1ccc(Cl)c(Cl)c1` (stereo not given) the figure was -0.44%; with `CCCNCc1ccc(-c2ccc(CN(CCOC)C(=O)c3nn(-c4ccccc4)nc3C)cc2)nc1`, 4.16%. For the compound `CC(=O)N1c2ccccc2C(C)=CC1(C)C`, the inhibition was -0.17%. For the compound `CCNc1cc(C(=O)N[C@@H](Cc2ccccc2)[C@H](O)CNC2(C(C)C)CCC2)cc(N2CCCCS2(=O)=O)c1`, the inhibition was -0.22%. With `COc1ccc2nccc([C@@H](O)CN3CCC(NC(=O)COc4nc(SCc5ccc(F)cc5)nc5c4CCC5)CC3)c2c1` the figure was 1.06%; with `CC(CCNc1c2ccccc2nc2ccccc12)N1CCN(C)CC1` (stereo not given), 30.8%. With `N#CCCn1nc(-c2ccc(Cl)cc2)c2c(c1=O)CCCC2`, the inhibition stood at 0.21%. For `CCC(C)CN1C(=O)C(c2ccccc2)(c2ccccc2)N=C1N` (stereo not given), the inhibition was 2.09%. With `O=C(N[C@@H](Cc1ccccc1)[C@H](O)CNC1CCOCC1)c1cc(C2CCCC2)cc(N2CCCCS2(=O)=O)c1`, the inhibition is 3.67%. With `Cc1ccccc1OCC(O)CN1CCC(C2CCN(CC(O)COc3ccccc3C)CC2)CC1` (stereo not given) the figure was 2.25%.

Consider `CCCCc1ccc(-c2c(N)nc(N)nc2CC)cc1`, for which the inhibition came to 11.5%. With `O=C(Nc1cccc(CN2CCCN(Cc3cccc(F)c3)CC2)c1)c1ccc(Cl)c(Cl)c1`, the inhibition was 4.11%. As to `CC(C)NCc1ccc(-c2ccc(NC(=O)c3cccc(C#N)c3)cc2)cc1`, the inhibition was determined as 1.38%. For the compound `CN1CCN(c2cc3c(cc2Cl)CCN3C(=O)Cc2ccc(NC(=O)Nc3cccc4ccccc34)cc2)CC1`, the inhibition came out at 0.87%.

Take `O=C(NCc1ccc(Cl)cc1)c1ccc(CN2CCCN(Cc3cccc(O)c3)CC2)cc1`: the inhibition was 0.86%. With `COc1ccc2nc(C)cc(N/N=C/C=C/c3ccccc3)c2c1` the figure was 5.48%; with `COc1ccc(C(=O)Nc2ccc(Cl)cc2C(=O)Nc2ccncc2)cc1`, 4.33%; with `CC(C)CN1CCN(c2nc(C#N)c3c(c2C(=S)NC2CCCCC2)CC(C)(C)OC3)CC1`, 0.49%. On to `O=C(NCCCCCN1CCC(c2c[nH]c3ccccc23)CC1)Nc1cccc(C(F)(F)F)c1`, for which the inhibition was -1.78%.

For `COc1ccc(O)c(-c2sc(N=C(N)N)nc2-c2ccccc2)c1`, the inhibition stood at 1.77%. With `COc1cc2nc(C)nc(Nc3cccc(Br)c3)c2cc1OC` the figure was -0.77%. `FC(F)(F)c1cccc(Nc2nc3ccccc3nc2Nc2cccc(C(F)(F)F)c2)c1`: the inhibition was -0.24%. With `CN1CCN(c2cc3c(Nc4ccc5c(cnn5Cc5ccccc5)c4)ncnc3cn2)CC1` the figure was 1.33%; with `O=C(Nc1ccc(Oc2ccccc2)cc1)N(Cc1ccc(-c2ccc(CN3CCNCC3)cc2)cc1)C1CCN(Cc2ccccc2)CC1`, -1.93%.

`CCNc1cc(C(=O)N[C@@H](Cc2ccccc2)[C@H](O)CNC2CCC(C)(C)CC2)cc(N2CCCCS2(=O)=O)c1`: the inhibition was 3.16%. With `COc1cccc(C(O)CNc2ccnc(Nc3cccc(-c4csc(C)n4)c3)n2)c1` (stereo not given), the inhibition worked out at 1.26%.

For the origin of these results see ChEMBL document CHEMBL3433997, “St. Jude Leishmania screening dataset” (2016).
